Compound activity: PubChem, National Center for Advancing Translational Sciences (NCATS)
VP16 counter: Gal4-VP16 reporter inhibition counter-screen; Drosophila S2 Gal4-VP16 UAS-luciferase, luminescence, 20 h; Potency, µM (series often up to 53.6 µM), for inactives: top-dose activity, negative = inhibition, hits mostly inhibitors; hit rate 3.5% among 310,000; AID 2546;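 note: Gal4-VP16 expression switched on by copper sulfate through the metallothionein promoter; nearly all actives have a fitted effect of over 50% in size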
ALDH1A1 block: inhibitors of human aldehyde dehydrogenase 1A1; P00352; Purified ALDH1A1, NADH fluorescence, propionaldehyde substrate; Potency, µM (series often up to 75.3 µM), without a hit: at the highest dose activity, negative = inhibition, hits mostly inhibitors; hit rate 7.3% among 220,000; AID 1030; active = well fitted inhibition curve with a large enough effect, not every such curve was filed as active; inconclusive = small, poorly fitted or top-dose-only effect, or another doubt; inactive = no such curve, though single readings can be large or run the other way;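 note: plate controls were no enzyme wells and a reference inhibitor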
RORg inh: blocks mouse ROR gamma transcriptional activity | P51450 | Drosophila S2 Gal4-RORgamma UAS-luciferase reporter, 20 h | Potency, µM (top dose mostly 53.6 µM), inactives show top-dose activity change, negative = inhibition, usual class: inhibitors | hit rate 5.4% among 310,000 | AID 2551; note: nearly all actives have a fitted effect of over 60% in size
Target sequence (P51450 whole entry, looked up, the tested form may be a part): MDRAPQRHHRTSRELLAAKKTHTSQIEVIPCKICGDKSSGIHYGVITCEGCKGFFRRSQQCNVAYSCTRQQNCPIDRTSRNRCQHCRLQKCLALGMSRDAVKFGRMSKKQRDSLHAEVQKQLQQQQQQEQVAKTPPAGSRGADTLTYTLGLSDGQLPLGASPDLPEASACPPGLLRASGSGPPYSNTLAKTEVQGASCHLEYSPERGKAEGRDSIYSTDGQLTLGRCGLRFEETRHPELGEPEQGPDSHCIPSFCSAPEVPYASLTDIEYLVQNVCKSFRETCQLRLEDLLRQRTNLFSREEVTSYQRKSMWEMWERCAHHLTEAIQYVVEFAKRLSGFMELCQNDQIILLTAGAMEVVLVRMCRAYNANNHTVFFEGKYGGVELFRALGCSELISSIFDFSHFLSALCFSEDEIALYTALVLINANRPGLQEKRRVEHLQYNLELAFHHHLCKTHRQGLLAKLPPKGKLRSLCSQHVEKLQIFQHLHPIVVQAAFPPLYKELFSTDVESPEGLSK
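In this cell-based reporter format, copper sulfate (700 uM final) drives Gal4–ROR gamma fusion expression from a metallothionein promoter in Drosophila Schneider cells; compounds preincubated 1 hr, reporter read after 20 hr at ambient temperature.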
PLK1 PBD block: blocks phosphopeptide binding to human PLK1 polo-box domain; P53350; Plk1 PBD binding of FITC phosphopeptide, fluorescence polarization; Potency, µM, for inactives: max response, negative = inhibition, hits mostly inhibitors; hit rate 2.8% among 360,000; AID 720504; note: series mostly up to about 57 µM; nearly all actives have a fitted effect of over 65% in size
Sfp PPTase inh: blocks B. subtilis Sfp PPTase activity; Q9F4F7; AID 1490; Potency, µM, for the others: largest response in the series, negative = inhibition, hits mostly inhibitors; hit rate 3.5% among 310,000; Biochemical Sfp PPTase activity, qHTS;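 note: the enzyme is Sfp with the accession as filed and its product quenches rhodamine fluorescence; 0% = enzyme reaction without inhibitor and -100% = no enzyme wells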
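After 15 min at room temperature with compound, 15 nM Sfp received 5 uM rhodamine-CoA plus 12.5 uM BHQ-2-ybbR (50 mM Hepes pH 7.6, 10 mM MgCl2). Rate came from the fluorescence difference over 30 min, ex 525/em 598 nm.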
* = called active by the depositor; ? = inconclusive; · = no result given; [ ] = another dose, or the depositor's remark. Most compounds without a hit are left out; they make up all but 12% or so of the library. Unless noted, calls come from the whole dose curve; as a rule, active = well fitted curve in the direction sought with a large enough effect; inconclusive = small, poorly fitted or top-dose-only effect, or another doubt; inactive = no such curve, though single readings can be large; an effect the other way counts as inactive or inconclusive. Unless noted, % is set by controls: 0 for no effect and ±100 for the full control effect; potency is the fitted concentration of half-maximal effect.

SMILES	VP16 counter	ALDH1A1 block	RORg inh	PLK1 PBD block	Sfp PPTase inh
Cc1cc[n+](C2=C([O-])c3ccccc3C(=O)/C2=N\S(=O)(=O)c2cccs2)cc1C	11µM*	?	16µM*	-14%	-16%
Cc1nc2ccccc2c(=O)n1/N=C/c1ccc(O)cc1O	-3%	0%	-30%	0%	-1%
CSc1nc(SCc2ccccc2)[nH]c(=O)n1	·	·	·	-11%	·
O=C(O)C[C@H](S)C(=O)O	·	-5%[13.5 µM]	·	·	·
Cc1ccc(NC(=O)CSc2nn(-c3ccc(Cl)cc3)c(=S)s2)cc1S(=O)(=O)N(C)C	-8%	14µM*	-15%[10 µM]	-13%	?
COc1ccc(S(=O)(=O)N2c3ccccc3OCC2CC(=O)O)cc1 (configuration not stated)	-3%	·	-15%	21µM*	17%
CCn1cc(C(=O)NC(C)C23CC4CC(CC(C4)C2)C3)cn1 (configuration not stated)	-9%	1%	-4%	-3%	6%
CC(=O)Nc1ccc(NC(=S)NC(=O)C2CCCC2)cc1	0%	·	15%	-13%	12%
S=C1SCN(C2CCCCCCCCCCC2)CN1C1CCCCCCCCCCC1	·	0%[13.5 µM]	·	·	·
CCN(CC)CCCC(C)n1c(-c2ccccc2)nc2c(N3CCOCC3)nc(C)nc21 (configuration not stated)	-7%	?	-15%	·	22%
COC(=O)C1CCN(c2cc(=O)n(-c3ccccc3Cl)c(=O)[nH]2)CC1	-6%	18µM*	1%	-6%	-17%
CCCCS(=O)(=O)c1sc2nc(C)cc(C)c2c1N	-10%	-4%	8%	-11%	6%
CCOc1ccc(NC(=S)NCCCN2CCN(c3ccc(OC)cc3)CC2)cc1	?	-6%	5µM*	2%	6%
CN(C(=O)COC(=O)CNC(=O)c1ccccc1F)C1CCCCC1	·	·	·	-9%	·
CN(C)CCNc1nc(Oc2cccc(F)c2)c2sccc2n1	·	·	·	8%	·
CC1(c2nnnn2Cc2ccccc2)CCC(=O)N1CCOc1ccccc1 (configuration not stated)	·	·	·	-15%	·
CCCCC/C=C\C[C@@H](O)/C=C/C=C/C=C\[C@@H](O)CCCC(=O)O	-4%[10 µM]	-1%	11%[10 µM]	·	1%
NC1=NC(=O)C(CC(=O)NCc2ccccc2)S1 (configuration not stated)	1%	?	-30%	-18%	-14%
CC1(C(=O)NS(=O)(=O)c2ccccc2)CCN1C(=O)CCc1ccc(Cl)cc1Cl (configuration not stated)	·	·	·	-1%	·
CC/C(=N\NC(N)=O)c1ccc(OC)c(OC)c1	1%	·	5%	-1%	8%
CC(NC(=O)c1cccc2c1Oc1ccccc1S2)C(=O)O (configuration not stated)	·	·	·	-27%	·
CSCC[C@@H]1NC(=O)C/C=C\[C@@H](C)COC(=O)[C@H](C)COC1=O	-1%[10 µM]	1%[13.5 µM]	-21%[10 µM]	·	4%
Cc1ccc(-c2nc(CN(CC3CCC3)CC3CCCO3)c(C)o2)s1 (configuration not stated)	17%	?	11µM*	-2%	16%
O=C(CSc1nnc(C2CC2)n1Cc1ccco1)NCC(F)(F)F	-1%	24µM*	4%	5%	-23%
CCS(=O)(=O)CCSc1nc2ccccc2s1	24%	?	4%	?	13%
SMILES	VP16 counter	ALDH1A1 block	RORg inh	PLK1 PBD block	Sfp PPTase inh
O=C(Nc1nc(-c2ccccn2)cs1)c1ccc(Cl)s1	4%	?	20%	-5%	-6%
O=C1C2C3C=CC([C@@H]2C(=O)N1C1CCCCC1)[C@H]1C(=O)N(C2CCCCC2)C(=O)C31 (some centres not stated)	7%	1.4µM*	-6%	-7%	8%
CCC/C=C1\CCCOC(C(=O)NCc2ccccc2)(C(F)(F)F)C1 (configuration not stated)	-19%	·	-36%	·	-2%
Cc1cc(C)nc(SC2=CS(=O)(=O)c3ccccc32)n1	29%	-13%	-36%	-19%	-5%
COc1ccccc1C(=O)Nc1ccccc1N1CCN(S(C)(=O)=O)CC1	-2%	?	27%	-5%	4%
O=C(Nc1ccc(C(=O)O)cc1)/C(=C\c1ccc([N+](=O)[O-])cc1)NC(=O)c1ccco1	·	·	·	-2%	·
ClN=C1C=CC=CC1=NCl	·	·	·	11µM*	·
C/C(=N/NC(=O)c1cc(C2CC2)[nH]n1)c1cccs1	10µM*	7%	11µM*	-2%	3%
Cc1ccc(-c2csc(N3CCN(c4cc5c(cc4Cl)nc(-c4ccncc4)n5CCN4CCCCC4)CC3)n2)cc1	-25%	·	8.9µM*	?	56µM*
COc1cccc(-c2nccc(NCCc3c[nH]c4ccc(OC)cc34)n2)c1	5%	4%	?	·	-20%
C=CCn1c(C)cc(-c2csc(NC)n2)c1C	2%	?	21%	-8%	25µM*
CN(CC(=O)NCCC1=CCCCC1)S(=O)(=O)c1ccc2c(c1)c(=O)n(C)c(=O)n2C	0%	32µM*	-13%	-3%	8%
O=C(O)CCN1C(=O)c2ccc(NC(=O)CSc3ccccc3)cc2C1=O	0%	?	0%	27µM*	7%
Cc1cc(C)c(S(=O)(=O)Nc2ccc3c4c(cccc24)CC3)c(C)c1	?	?	11µM*	0%	?
O=c1c(-c2ccccc2)nc2cnc(N3CCOCC3)nc2n1Cc1ccc(F)cc1	6%	?	1%	·	7%
Cc1ccc(S(=O)(=O)Nc2ccc3nc(C)sc3c2)cc1	?	-2%	?	-11%	-5%
Cc1nnsc1S(=O)c1ccc(Cl)cc1 (configuration not stated)	3%	·	-22%	-12%	12%
CC(/C=N\NC(=O)c1cc(C)oc1C)=C\c1ccccc1	?	23%	6.3µM*	-4%	12%
Fc1ccccc1CNC(=S)Nc1cccc(C(F)(F)F)c1	7.1µM*	-9%	7.1µM*	-5%	21%
Oc1c(Br)cc(Br)cc1C=NCc1ccccc1	-30%	7%	?	?	-5%
CC1CC=C(c2ccccc2)C(=S)N1 (configuration not stated)	3.2µM*	·	1µM*	-12%	?
O=C(CC[C@H]1O[C@@H](n2ccc(=O)[nH]c2=O)[C@H](O)[C@@H]1O)N[C@@H](Cc1ccccc1)C(=O)NCc1ccccc1	·	·	·	-12%	·
